The values that follow come from PubChem BioAssay.

Several values for one entry are separate records, joined by “and”; a condition that tells them apart may be missing. Equal values may be shown once. For some of these results: Potency and affinity values are given separately. Activity calls are given as the source filed them.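 How the source made its calls, unless noted: active means compounds killing one labelled cell type while sparing the other, by normalised counts and ratio limits, not self-fluorescent; inactive means the rest.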

Usually inhibition stands for the change of the read-out against control, counted positive when it falls.

Experiment [1] can be described thus: EMT-state selective cytotoxicity in co-culture – imaging, PC-3E GFP, TEM4-18 mCherry, primary screen (AID 1345086).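 On all read-outs here: cells exposed to compound for 72 h before imaging.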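 On red/green cell ratio (normalised): normalised mesenchymal count divided by normalised epithelial count so high means epithelial killing.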 Particulars: PC-3E GFP / TEM4-18 mCherry co-culture, imaging cell counts, at 1 µM; for red/green cell ratio (normalised): actives lie on both sides, counts scaled to control wells, 1 = unselective.
Experiment [2] has as its target Mitogen-activated protein kinase 7 (Homo sapiens) (UniProt Q13164). Kind of experiment: Gal4-ERK5 driven luciferase induction – cell-based, HTS, primary screen (AID 1508626;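 active means luciferase signal above three times the same-plate solvent-only control wells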;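 further: luciferase driven by Gal4-ERK5 fusion binding five Gal4 sites before minimal TATA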). Particulars: HeLa Gal4-ERK5 transactivation, 18 h, at 5 µM, stronger effect = higher value.
The nature of experiment [3]: blockers of polyQ-driven CASP3 activation – cell-based (AID 1583). Particulars: polyglutamine-induced caspase-3 activation, cell assay; stronger effect = higher value;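 tested at 10 µM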.
Experiment [4] in a line: yeast 75Q aggregation reduction – 75Q-TubU reporter (AID 1593). Conditions: Yeast 75Q polyglutamine aggregation reporter.
A short description of experiment [5]: restoration of touch response, mutant HTT neurons – whole organism, C. elegans mechanosensory neurons, N-terminal huntingtin (AID 1599). Particulars: C. elegans polyQ-huntingtin mechanosensory neurons, stronger effect = higher value.
The nature of experiment [6]: blockers of cytochrome c efflux from mitochondria – biochemical, purified mitochondria (AID 1603).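 Further: mouse liver mitochondria challenged with calcium chloride; signal normalized to the plate average as 100%.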 Conditions: stronger effect = lower value.
Experiment [7] in a line: polyglutamine aggregate formation blockers (AID 1604). Conditions: polyglutamine-induced protein aggregation inhibition assay; stronger effect = higher value; tested at 2.5 µM.
Experiment [8] is described as follows: glutamate transport activators, MN-1 cells, MN-1 cell line (AID 1612).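 Further: tested at 1 µM final; 0% = mean of DMSO vehicle wells on each plate; positive means more glutamate uptake than control and negative means less.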 Particulars: MN-1 motor neuron cells, stronger effect = higher value.
A short description of experiment [9]: GFP-Q80 aggregate reduction, neuronal-like cells, cell-based, NGF-treated PC12, GFPQ80 (AID 1614).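 Further: lower means fewer inclusions and 0 means no inclusions at all.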 Conditions: PC12 NGF-treated GFP-polyQ80 inclusion reduction.
Experiment [10] is described as follows: 75Q-TubH aggregate inhibition, S. cerevisiae, yeast (AID 1616). Particulars: S. cerevisiae 75Q-TubH polyglutamine aggregation suppression; stronger effect = higher value.
[11] abbreviates: measured here: epithelial PC-3E GFP cell survival.
[12] abbreviates: measured here: mesenchymal TEM4-18 mCherry cell survival.

Mitogen-activated protein kinase 7 (Homo sapiens), sequence (Q13164 whole entry, looked up, the tested form may be a part): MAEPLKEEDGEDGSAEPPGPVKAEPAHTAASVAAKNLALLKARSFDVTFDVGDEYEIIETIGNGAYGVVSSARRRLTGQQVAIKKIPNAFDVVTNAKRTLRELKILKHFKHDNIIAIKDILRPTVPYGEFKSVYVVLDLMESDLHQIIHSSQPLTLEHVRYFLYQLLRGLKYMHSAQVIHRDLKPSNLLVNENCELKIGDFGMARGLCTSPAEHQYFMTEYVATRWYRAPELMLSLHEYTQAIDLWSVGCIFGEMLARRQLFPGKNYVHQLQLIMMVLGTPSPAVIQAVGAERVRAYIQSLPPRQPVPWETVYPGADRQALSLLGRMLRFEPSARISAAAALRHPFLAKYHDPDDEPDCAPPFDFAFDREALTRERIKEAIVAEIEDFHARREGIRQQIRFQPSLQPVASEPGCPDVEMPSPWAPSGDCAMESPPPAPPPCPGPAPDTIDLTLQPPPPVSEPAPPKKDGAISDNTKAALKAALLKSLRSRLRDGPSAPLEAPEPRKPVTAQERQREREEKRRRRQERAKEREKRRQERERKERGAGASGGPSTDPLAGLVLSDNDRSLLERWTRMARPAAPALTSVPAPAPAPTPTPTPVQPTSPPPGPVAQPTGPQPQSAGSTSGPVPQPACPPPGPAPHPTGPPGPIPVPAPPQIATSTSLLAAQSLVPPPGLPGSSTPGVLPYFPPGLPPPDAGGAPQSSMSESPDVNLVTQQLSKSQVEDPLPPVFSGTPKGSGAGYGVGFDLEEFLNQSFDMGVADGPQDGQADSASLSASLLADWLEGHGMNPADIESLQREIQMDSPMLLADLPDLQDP

In the case of `CC(=O)OCC(OC(C)=O)C(OC(C)=O)C(OC(C)=O)C(OC(C)=O)C(COC(C)=O)OC(C)=O` (stereo not drawn), the red/green cell ratio (normalised) in [1] is 1.06 (inactive). The normalised cell number in experiment [1] (setting [11]) was found to be 0.99; in experiment [1] (setting [12]), 1.05. The luciferase signal in experiment [2] was 80 AU (inactive).
For `CC(=O)Oc1cc(OC(C)=O)c2c(c1)O[C@H](c1ccc(OC(C)=O)c(OC(C)=O)c1)[C@@H](OC(C)=O)C2`, in that order: 0.85 (inactive), 0.98, 0.84 and 16 AU (inactive).
For `CC(=O)O[C@@H]1CC[C@@]2(C)C(CC[C@]3(C)C2CC=C2C4CC(C)(C)CC[C@]4(C(=O)O)CC[C@]23C)C1(C)C` (stereo partly drawn), in that order: 0.84 (inactive), 1.04, 0.87 and 44 AU (inactive).
Consider `CC(=O)OC/C=C(\C)CC/C=C(\C)CC/C=C(\C)CC/C=C(\C)CC/C=C(\C)CC/C=C(\C)CC/C=C(\C)CC/C=C(\C)CCC=C(C)C`, for which, in experiment [1], the red/green cell ratio (normalised) is 0.99 (inactive). The normalised cell number came to 1.05 in experiment [1] (setting [11]) and 1.04 in [1] (setting [12]). For the same compound, the luciferase signal in [2] was 84 AU (inactive).
Consider `COc1cc2c(cc1OC)-c1c(oc3cc(O)cc(O)c3c1=O)CO2`, for which the red/green cell ratio (normalised) in [1] was 1.08 (inactive). The normalised cell number was 1.02 in [1] (setting [11]) and 1.09 in experiment [1] (setting [12]). Besides, in experiment [2], the luciferase signal was 16 AU (inactive).
Consider `COc1ccc([C@@H](C)C(=O)c2ccc(O)cc2O)cc1`, for which the red/green cell ratio (normalised) in experiment [1] is 1.1 (inactive). In addition, the normalised cell number is 0.96 in experiment [1] (setting [11]) and 1.05 in [1] (setting [12]). Besides, in [2], the luciferase signal was 20 AU (inactive).
For `CNc1ccccc1C(=O)N1CCc2c([nH]c3ccccc23)C1=O`, in that order: 1.01 (inactive), 0.95, 0.96 and 56 AU (inactive).
For `COc1cc(OC)c2c(=O)c(O)c(-c3ccc(OC)c(OC)c3)oc2c1`, in that order: 0.83 (inactive), 1.23, 1.02 and 64 AU (inactive).
For `COc1ccc(-c2cc(=O)c3c(O)c(OC)c(OC)c(OC)c3o2)cc1OC`, in that order: 1.15 (inactive), 0.95, 1.09 and 112 AU (inactive).
As to `S=c1ccss1`, the red/green cell ratio (normalised) in [1] is 1.04 (inactive). For the same compound, the normalised cell number is 1.15 in [1] (setting [11]) and 1.2 in experiment [1] (setting [12]). The luciferase signal in experiment [2] is 52 AU (inactive).
`CC(=O)O[C@H]1CC[C@@]2(C)C(C[C@@H](OC(C)=O)[C@]3(C)C2CC[C@@]2(C)[C@H](c4ccoc4)OC(=O)[C@H]4O[C@]423)C1(C)C` (stereo partly drawn): the red/green cell ratio (normalised) in experiment [1] was 1.12 (inactive). In addition, the figures for the normalised cell number in experiment [1] (setting [11]) and in [1] (setting [12]) were 1 and 1.12, respectively. In addition, in experiment [2], the luciferase signal was 60 AU (inactive).
As for `COc1cc(OC)c(C(C)=O)c(O)c1C`, the red/green cell ratio (normalised) in experiment [1] was 0.96 (inactive). Also, the normalised cell number in [1] (setting [11]) is 0.98; in [1] (setting [12]) it was 0.94. Besides, the luciferase signal in experiment [2] was 32 AU (inactive).
The corresponding values for `CCCCCCCCCCCCCCCC(=O)OCC(O)CO` (stereo not drawn) are 0.84 (inactive), 1.14, 0.96 and 72 AU (inactive).
For `CC(=O)O[C@H]1C[C@@H](O)C(C)(C)C2C[C@@H](OC(C)=O)[C@]3(C)C(CC[C@@]4(C)[C@H](c5ccoc5)OC(=O)C5OC543)[C@]21C` (stereo partly drawn), in that order: 0.84 (inactive), 0.84, 0.7 and 40 AU (inactive).
On to `CC1(C)CC[C@]2(C(=O)O)CC[C@]3(C)C(=CCC4[C@@]5(C)CC[C@@H](O)C(C)(C)C5CC[C@]43C)C2C1` (stereo partly drawn), for which the red/green cell ratio (normalised) in experiment [1] is 1 (inactive). Also, the normalised cell number in experiment [1] (setting [11]) stood at 0.94; in experiment [1] (setting [12]) it was 0.95. Besides, in experiment [2], the luciferase signal is 16 AU (inactive).
For `CC(=O)Oc1ccc2c(c1C(C)C)CCC1C(C)(C)CCC[C@]21C` (stereo partly drawn), in that order: 0.8 (inactive), 1.07, 0.86 and 20 AU (inactive).
Regarding `O=C(O)/C=C/C=C/c1ccc2c(c1)OCO2`, the red/green cell ratio (normalised) in experiment [1] was 1.14 (inactive). The normalised cell number was determined as 0.9 in experiment [1] (setting [11]) and 1.03 in experiment [1] (setting [12]). Besides, the luciferase signal in experiment [2] is 24 AU (inactive).
For `COc1ccc(/C=C/C(=O)O)cc1OC`, the red/green cell ratio (normalised) in experiment [1] is 0.97 (inactive) and 0.98 (inactive). Moreover, the normalised cell number is 0.93 and 1 in [1] (setting [11]); 0.91 and 0.98 in experiment [1] (setting [12]). The luciferase signal in experiment [2] was 52 AU (inactive) and 80 AU (inactive).
On to `CC1=CC(=O)C2C(C)(C)CCC[C@]2(C)[C@@]1(O)CCc1ccoc1` (stereo partly drawn), for which the red/green cell ratio (normalised) in experiment [1] is 1.02 (inactive). In addition, the normalised cell number in [1] (setting [11]) was 0.94; in experiment [1] (setting [12]), 0.96. The luciferase signal in experiment [2] is 128 AU (inactive).
For `CCCc1cc(OC)c2c(c1)OCO2`, in that order: 1.07 (inactive), 0.92, 0.98 and 216 AU (inactive).
The corresponding values for `O=C(O)/C=C/C=C/c1ccccc1` are 1.01 (inactive), 0.93, 0.93 and 64 AU (inactive).
For `CC(C)(N=NC(C)(C)C(=N)N)C(=N)N`, in that order: 1.04 (inactive), 1.17, 1.22 and 20 AU (inactive).
`CN(C)CC(=O)OC[C@@H](O)[C@@H](O)[C@H](O)[C@@H](O)C(=O)O`: in experiment [1], the red/green cell ratio (normalised) was 1.02 (inactive). Besides, the normalised cell number in [1] (setting [11]) came to 1.08; in experiment [1] (setting [12]), 1.1. In [2], the luciferase signal was 36 AU (inactive).
For `COc1cc2oc3cc(OC)c(OC)c(CC=C(C)C)c3c(=O)c2c(O)c1CC=C(C)C`, in that order: 0.97 (inactive), 1, 0.97 and 72 AU (inactive).
For the compound `O=C(/C=C/c1ccc(O)cc1)c1ccccc1O`, the red/green cell ratio (normalised) in experiment [1] is 0.93 (inactive). Also, the normalised cell number in experiment [1] (setting [11]) was determined as 1.02; in [1] (setting [12]), 0.94. Also, the luciferase signal in experiment [2] is 96 AU (inactive).
For `C#CCCCCCCCCCCCc1ccco1`, in that order: 0.97 (inactive), 1.01, 0.98 and 148 AU (inactive).
For `C=C[C@@H](C1=CC(=O)C(OC)=C(OC)C1=O)c1ccccc1`, in that order: 0.99 (inactive), 1.04, 1.04 and 136 AU (inactive).
On to `O=c1cc(-c2ccccc2O)oc2cc(O)ccc12`, for which, in experiment [1], the red/green cell ratio (normalised) is 1 (inactive). Further, the normalised cell number in experiment [1] (setting [11]) and in [1] (setting [12]) was 0.97 each time. Besides, in experiment [2], the luciferase signal is 112 AU (inactive).
Take `CC(C)c1ccc2c(c1)CCC1C(C)(C(N)=O)CCCC21C` (stereo not drawn): the red/green cell ratio (normalised) in [1] is 1.04 (inactive). In addition, the normalised cell number in [1] (setting [11]) is 1.22; in [1] (setting [12]) it was 1.27. The luciferase signal in experiment [2] is 64 AU (inactive).
For `COc1cc(O)c(C(=O)/C=C/c2ccc(O)c(OC)c2)c(OC)c1`, in that order: 0.93 (inactive), 1.1, 1.02 and 60 AU (inactive).
For the compound `O=c1ccn([C@@H]2O[C@H](COP(=O)(O)OP(=O)(O)OP(=O)(O)O)[C@@H](O)[C@H]2O)c(=O)[nH]1`, the inhibition in experiment [3] is -7.02%. Also, in experiment [4], the score turned out to be 1.5. Moreover, the rescue above control in experiment [5] stood at 2.48. Further, the cytochrome c release ratio in experiment [6] amounted to 0.87. Besides, the inhibition of aggregation in [7] was found to be 60.6%. In [8], the glutamate uptake change amounted to 11.8%. In experiment [9], the inclusion score turned out to be 2. Also, in [10], the aggregation suppression score is 1.14. Also, the red/green cell ratio (normalised) in experiment [1] is 1.18 (inactive). Moreover, the normalised cell number in experiment [1] (setting [11]) was 0.94; in experiment [1] (setting [12]), 1.1. In addition, in experiment [2], the luciferase signal was 36 AU (inactive).
As to `COc1cc2oc3cc(OC)c(OC)c(CC=C(C)C)c3c(=O)c2c(OC)c1CC=C(C)C`, the red/green cell ratio (normalised) in [1] was 0.95 (inactive). Besides, the normalised cell number in [1] (setting [11]) was 1.02; in [1] (setting [12]), 0.97. Also, in experiment [2], the luciferase signal is 164 AU (inactive).
For `CC1(C)C(=O)C=C[C@@]2(C)C1CC(=O)[C@]1(C)C2CC[C@@]2(C)[C@H](c3ccoc3)OC(=O)[C@H]3O[C@]321` (stereo partly drawn), in that order: 1.47 (inactive), 0.82, 1.21 and 16 AU (inactive).
Regarding `COc1ccc(-c2cc(=O)c3c(O)cc(OC)c(OC)c3o2)c(OC)c1`, the red/green cell ratio (normalised) in [1] is 1.02 (inactive). Besides, the normalised cell number in experiment [1] (setting [11]) came out at 0.97; in experiment [1] (setting [12]) it was 0.99. The luciferase signal in experiment [2] is 108 AU (inactive).
For `CC(=O)O[C@@H]1CC2C(C)(C)C(=O)C3OC3[C@]2(C)C2CC[C@@]3(C)[C@H](c4ccoc4)OC(=O)C4OC43[C@@]21C` (stereo partly drawn), in that order: 1.04 (inactive), 1.01, 1.05 and 4 AU (inactive).
